Assay outcomes (PubChem BioAssay)
SNCA expr inhib: inhibitors of alpha-synuclein (SNCA) gene expression | HEK-293 SNCA-luciferase knock-in, luminescence, 24 h | Potency, µM (top dose mostly 57.2 µM), usual class: inhibitors | hit rate 0.17% among 140,000 | AID 1671194; further: nearly all actives have a fitted effect of over 45% in size
FLuc inh: Photinus pyralis luciferase inhibition | purified P. pyralis luciferase, luminescence, biochemical | hit rate 2.5% among 76,000 | Potency, µM (highest dose often 115 µM), actives largely listed as inhibitors | P08659; further: nearly all actives have a fitted effect of over 65% in size
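Luminescence read by CCD imager after adding enzyme (10nM final) to wells holding compound, titrated in qHTS. Substrates 10uM each D-luciferin and ATP; buffer 50mM Tris acetate pH 7.5, 10mM Mg acetate, Tween-20, BSA.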
SNCA viab count: reduces viability of HEK-293 SNCA reporter cells | HEK-293-SNCA-luc viability, GF-AFC fluorescence, 24 h | Potency, µM (titrated, usually from 57.1 µM), actives largely listed as cytotoxic | hit rate 0.12% among 150,000 | AID 1671193; further: nearly all actives have a fitted effect of over 30% in size
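Cytotoxicity counterscreen: after 24 h compound treatment of genome-edited SNCA-luciferase HEK-293 cells, live-cell protease substrate GF-AFC read by fluorescence after 30 min; activity scaled between DMSO (0%) and medium-only (-100%), curves Hill-fitted.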
NPR1 antag: blocks ANP-stimulated signaling of human Npr1 receptor; hit rate 1.6% among 76,000; HEK293 hNpr1 GloSensor cGMP, ANP-stimulated luminescence; AID 1347048; Potency, µM (doses to about 46.3 µM), actives largely listed as inhibitors; calls by dose curve; further: nearly all actives have a fitted effect of over 60% in size
Target sequence (P16066 whole entry, looked up): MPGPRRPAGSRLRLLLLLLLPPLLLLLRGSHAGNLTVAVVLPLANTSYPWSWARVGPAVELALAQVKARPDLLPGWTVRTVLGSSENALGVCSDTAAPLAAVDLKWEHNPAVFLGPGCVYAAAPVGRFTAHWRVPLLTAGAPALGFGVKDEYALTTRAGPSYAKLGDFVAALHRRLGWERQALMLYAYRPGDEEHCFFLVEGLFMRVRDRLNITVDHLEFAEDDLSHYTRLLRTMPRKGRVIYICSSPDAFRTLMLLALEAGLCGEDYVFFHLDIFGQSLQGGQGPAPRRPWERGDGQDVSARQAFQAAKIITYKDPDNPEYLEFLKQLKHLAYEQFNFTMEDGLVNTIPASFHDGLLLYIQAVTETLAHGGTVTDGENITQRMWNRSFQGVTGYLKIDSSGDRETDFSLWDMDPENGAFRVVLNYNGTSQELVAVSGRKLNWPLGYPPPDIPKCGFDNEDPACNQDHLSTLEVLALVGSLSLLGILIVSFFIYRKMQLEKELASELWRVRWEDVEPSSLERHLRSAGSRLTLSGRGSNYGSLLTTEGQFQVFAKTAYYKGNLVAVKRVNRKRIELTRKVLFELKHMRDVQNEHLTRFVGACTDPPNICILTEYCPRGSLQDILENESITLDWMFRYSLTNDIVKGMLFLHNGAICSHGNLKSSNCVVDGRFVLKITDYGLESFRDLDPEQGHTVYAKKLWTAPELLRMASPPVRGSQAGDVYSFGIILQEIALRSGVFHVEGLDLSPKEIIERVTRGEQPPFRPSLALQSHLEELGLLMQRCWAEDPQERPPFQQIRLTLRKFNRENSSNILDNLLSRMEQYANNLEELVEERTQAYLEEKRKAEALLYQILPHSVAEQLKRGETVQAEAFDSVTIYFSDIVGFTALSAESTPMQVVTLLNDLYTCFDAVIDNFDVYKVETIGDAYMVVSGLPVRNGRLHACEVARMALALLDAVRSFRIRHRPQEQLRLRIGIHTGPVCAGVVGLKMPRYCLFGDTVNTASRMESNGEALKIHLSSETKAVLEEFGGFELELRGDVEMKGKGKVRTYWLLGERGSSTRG
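HEK293 cells stably expressing human Npr1 and cGMP GloSensor pGS-40F, loaded 2 h with 2% GloSensor reagent, given compound 30 min at room temperature. Luminescence read before and 20 min after 0.1 nM hNppA.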
HEK cytotox: HEK 293 cell cytotoxicity. HEK 293 viability, ATP luminescence (CellTiter-Glo), 48-72 h. Potency, µM (top dose mostly 115 µM), most hits filed as inhibitors. hit rate 6.6% among 94,000; further: nearly all actives have a fitted effect of over 60% in size
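Read-out: CellTiter-Glo ATP luminescence. Cells: HEK 293, 250 cells/well. Exposure: 48 or 72 hr, 37 degree Celsius.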
NIH3T3 tox: NIH 3T3 cell cytotoxicity; NIH 3T3 viability, CellTiter-Glo ATP luminescence, 48-72 h; Potency, µM (series often up to 96.7 µM), usual class: inhibitors; hit rate 4.3% among 94,000; AID 1345082; further: nearly all actives have a fitted effect of over 55% in size
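Viability of NIH 3T3 cells after 48 or 72 hr compound treatment at 37 °C was assessed by CellTiter-Glo, with luminescence imaged following a 10 min room-temperature step.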
Npr1 antag conf: hNpr1 antagonism, confirmation assay; hit rate 76% among 1,400; Potency, µM (titrated, usually from 57.6 µM), hits mostly inhibitors; shares compounds with NPR1 antag; HEK293 hNpr1 cGMP GloSensor luminescence, ANP-stimulated; calls by dose curve; further: nearly all actives have a fitted effect of over 70% in size
Npr2 selectivity: hNpr2 antagonism, selectivity versus Npr1 | shares compounds with NPR1 antag | HEK293 hNpr2 GloSensor cGMP luminescence, CNP-stimulated | Potency, µM (titrated, usually from 57.6 µM), actives largely listed as inhibitors | hit rate 67% among 1,400; calls by dose curve; further: nearly all actives have a fitted effect of over 70% in size
FLuc inh counter: inhibits firefly luciferase, false Npr1 antagonist flag | Potency, µM (doses to about 57.6 µM), usual class: inhibitors | AID 1347047 | hit rate 0.7% among 1,400 | shares compounds with NPR1 antag | purified FLuc enzyme, luminescence, Km substrate
GloSensor ctrl: counter-screen for Npr1 antagonists: GloSensor control cell line; shares compounds with NPR1 antag; HEK293 GloSensor cGMP, SNP-stimulated, luminescence; Potency, µM (doses to about 57.6 µM), actives largely listed as inhibitors; hit rate 69% among 1,400; AID 1347051; calls by dose curve; further: nearly all actives have a fitted effect of over 70% in size
Hits are given with their value; 0 = inactive; ? = inconclusive; - = no result given. The list is not random: actives were taken first. Their share in the collection is about 7.4%. Unless noted, the call rests on the fitted dose curve; in most records, active means well fitted curve in the direction sought with a large enough effect; inconclusive means small, poorly fitted or top-dose-only effect, or another doubt; inactive means no such curve, though single readings can be large; an effect the other way counts as inactive or inconclusive.

SMILES	SNCA expr inhib	FLuc inh	SNCA viab count	NPR1 antag	HEK cytotox	NIH3T3 tox	Npr1 antag conf	Npr2 selectivity	FLuc inh counter	GloSensor ctrl
COc1cccc(-c2cc3c(=O)n(CCNC(=O)Cc4ccccc4C)ccn3n2)c1	0	?	0	0	0	0	-	-	-	-
CCCCc1cc(C[C@H]2CNCC[C@H]2CC(=O)NCc2cccnc2)no1	0	0	0	0	0	0	-	-	-	-
O=C(c1nccc2ccccc12)N1CCc2nc3cc[nH]n3c(=O)c2C1	0	0	0	0	0	0	-	-	-	-
O=C(Nc1ccc(Cl)cc1)C1=NO[C@@H]2CN(c3ccccn3)C[C@H]12	0	0	0	0	?	0	-	-	-	-
COc1ccc(-c2noc(COC(=O)C3=CN(C)S(=O)(=O)N=C3C)n2)cc1	0	0	0	7.9µM	?	0	12µM	17µM	0	14µM
N#Cc1cccc(C(=O)N2CC(COc3ccccc3)C3(C2)CN(c2ccccc2)C3)c1 (stereo not given)	0	0	0	0	?	0	-	-	-	-
O=C(CCC1CCN(C(=O)c2ccoc2)CC1)N1CCC(Cc2ccccc2)CC1	0	0	0	0	?	?	?	0	0	?
Fc1ccc(-c2cnc([C@@H]3COCCN3Cc3cccnc3)[nH]2)c(F)c1	0	0	0	0	?	?	-	-	-	-
O=C(NC1CCN(Cc2ccccc2)CC1)c1cc2n(n1)CC(c1ccc3c(c1)OCO3)OC2 (stereo not given)	0	0	0	13µM	?	?	22µM	22µM	0	17µM
COc1ccc(-c2noc(CC3CCN(C(=O)c4ccccc4OC)CC3)n2)cc1	?	0	0	10µM	?	?	14µM	14µM	0	12µM
COCC(=O)N1CCCC(C(=O)N(C)CCn2ccnc2C)C1 (stereo not given)	0	?	0	0	0	0	-	-	-	-
O[C@H]1CC[C@@H](Cc2cc(-c3ccc(F)cc3)on2)O[C@@H]1CNC1CCCCC1	0	0	0	?	?	40µM	?	?	0	0
O=C1CC(c2ccccc2)N(C(=O)C2CC2)CCCN(S(=O)(=O)c2cccs2)CCN1 (stereo not given)	0	0	0	0	0	0	-	-	-	-
CC(C)C1(O)C=C2C(=O)CC3C(C)(C(=O)O)CCCC3(C)C2CC1 (stereo not given)	-	-	0	-	-	-	-	-	-	-
COc1cccc(C(=O)N2CCc3onc(-c4cccc(F)c4)c3C2)c1OC	0	0	0	10µM	20µM	?	22µM	22µM	0	19µM
O=C(Nc1ccon1)[C@@H]1C[C@@H](c2ccc(F)cc2)N(Cc2ccccc2)C1	0	0	?	16µM	32µM	?	31µM	20µM	0	18µM
O=C(COc1ccc(F)cc1)Nc1cnc(-c2ccccc2)nc1	0	0	?	0	0	0	-	-	-	-
CCC(C)NC(=O)N1CC(Oc2ccc(-c3nc(-c4ccccc4)no3)cc2)C1 (stereo not given)	0	0	0	1.3µM	0	?	1.9µM	3.1µM	0	2.2µM
COc1cccc(CC(=O)N2CCCN(c3cc(-c4ccc(Br)cc4)[nH]n3)CC2)c1	?	0	0	11µM	45µM	35µM	24µM	24µM	0	22µM
O=C(CN1C(=O)NC(c2ccc(Cl)cc2)C2=C1COC2=O)Nc1ccc(Br)cc1F (stereo not given)	?	0	0	?	35µM	28µM	24µM	?	0	27µM
Cc1ccccc1N(C)C1CN(Cc2ccc(C#N)cc2)C1	0	0	0	0	?	?	-	-	-	-
